Source: the supplement of paper PMC3334620
In all, about 33,000 sequences were measured (“E-score (-0.5 to 0.5)”: median about -0.035, highest 2% from about 0.34 on). The sample as a whole holds a higher share of the highest values than the screen did.

target: T1, Mot3 (UniProt P54785); test: PBM E-score (8-mer binding enrichment) (E-score (-0.5 to 0.5)); higher = stronger / more preferred TF binding; settings: protein concentration: 200 nM; construct: GST-full length
T1 sequence: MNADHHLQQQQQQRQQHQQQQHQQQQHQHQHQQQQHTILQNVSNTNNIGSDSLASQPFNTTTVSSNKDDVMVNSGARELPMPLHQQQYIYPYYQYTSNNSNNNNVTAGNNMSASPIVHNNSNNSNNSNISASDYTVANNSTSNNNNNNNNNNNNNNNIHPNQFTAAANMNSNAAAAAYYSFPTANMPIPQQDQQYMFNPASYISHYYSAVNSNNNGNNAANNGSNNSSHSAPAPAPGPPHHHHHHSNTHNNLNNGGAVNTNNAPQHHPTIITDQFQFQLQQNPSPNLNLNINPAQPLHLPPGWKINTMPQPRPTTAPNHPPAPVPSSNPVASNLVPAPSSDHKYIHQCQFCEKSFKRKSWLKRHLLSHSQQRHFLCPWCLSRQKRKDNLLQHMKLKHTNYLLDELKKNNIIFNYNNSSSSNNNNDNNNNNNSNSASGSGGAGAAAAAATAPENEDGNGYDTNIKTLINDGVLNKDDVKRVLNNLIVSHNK
Method in brief: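 PURExpress in vitro transcription/translation supplied GST-tagged yeast transcription factors, either full-length or DNA-binding domain. Applied at about 100-200 nM to universal all-10-mer Agilent arrays double-stranded by primer extension, the bound protein was detected with fluorescent anti-GST. E-scores, modified Wilcoxon-Mann-Whitney statistics, were given by the Universal PBM Analysis Suite to ungapped eight-base words pooled with their reverse complements after masliner normalisation.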

Sequence	PBM E-score
TACCTTCA	0.376
CTGCAGGC	0.406
AGGAAACA	0.391
GACACGAA	0.145
CCCTGTTA	0.12
TCGTAGAA	0.0868
CTAGGCCC	-0.21
GTTACCTA	0.369
CTGTTAAG	0.259
GCCAGGCC	-0.25
ATAATTAC	0.258
CTTCCTTA	0.146
ATTTACTC	0.159
CATGCATG	0.0529
CCGTGTAG	0.367
AGGAACAC	0.404
AATTTACC	0.153
CGAGGCAC	0.411
AGGAGGCA	0.382
GGCGTAAA	0.146
CCCCTAAG	-0.313
GTTTTATA	0.101
CTTACATC	0.163
TCGCCCCA	-0.213
AGCCAAAT	-0.0958

Sequence	PBM E-score
AAGTTTTG	0.167
AGGAAAAG	0.305
CTCGAGAG	-0.177
ATATGTAG	0.202
AGTGTAAA	0.28
GGTGTAAA	0.297
ATGCGTAA	0.32
GGGGCAAC	-0.0256
CAGGCATG	0.358
AAAGGGCC	-0.132
CCTTAAGA	0.0196
ATCTTGGG	-0.157
ACATTACT	0.218
GAACCTCA	-0.0997
AATTAAAT	0.124
ACAAGTGC	0.201
CCCATGTA	0.377
GACATGGA	0.167
CAGGCAAG	0.491
CTAGCAGC	-0.257
CTGAGCCC	-0.191
GTATACAC	0.323
CCGCAAGG	-0.128
AAGGCGCA	0.336
TTAACGAA	0.128

Sequence	PBM E-score
TCGTGTAA	0.411
CTTGTTAC	0.158
ATGTTAAC	0.397
CGTTACAC	0.274
GGAGAAAC	-0.149
AAACATGA	0.327
AGTTAGAT	0.0673
ATGACCAT	0.0148
GGGAAATA	0.0874
AGGTAAAT	0.318
TCAGACCA	-0.201
CGGTCTCC	-0.283
ACTACGTG	0.0857
TAGCCAAA	-0.0612
ACTGCGGC	-0.227
AAGGCAGA	0.0903
ATCAGATC	-0.196
GAGGGACC	-0.298
AGTAGGCC	-0.1
AAGGTACA	0.394
AGGCAACC	0.483
ACGCCAAG	-0.0211
CGTACCAC	-0.0328
GCTTACAA	0.197
ACTACATG	0.362

Sequence	PBM E-score
ACTTTGCT	-0.0166
AAAAGGCT	0.0632
CTTCCTAA	0.0478
CTAAGGAA	0.366
AAGGCGAA	-0.0356
ATAGGAAA	0.429
CCTTAAGG	0.345
GACTGGAA	-0.213
ACACTGAC	0.196
GTGCCCCA	-0.248
ATGCACAT	0.207
CACGTAAA	0.339
CCAGGAGA	-0.238
TACAGCGA	-0.184
GTCTCGCA	-0.238
AGCCTGCA	0.344
ACAGGCCA	0.296
ATAAGGCG	0.0672
TGGGTACA	0.0297
AAGTGTAG	0.158
TCAACACA	0.353
ACCTCGCA	-0.0135
CTCCCTTA	-0.018
CTACAGGA	0.242
CTTCTCAC	-0.125

Sequence	PBM E-score
GGACACCA	-0.23
GGCAGGAA	0.419
ATGAAGTA	-0.0752
AAGGTATT	0.16
TGCCTACA	0.487
ATTTCCTG	0.41
CGCTCCTC	-0.269
GTTGTGTA	0.373
CTTTTACC	0.141
ACGCGCTG	0.184
ACGTTAAC	0.25
AGTGTCAA	-0.0255
CGAGGAAC	0.285
GGGAACGA	-0.122
AGGTTGAG	0.0336
TATGTAAA	0.434
AGGTTGGA	-0.173
AACCAGGT	-0.172
AAGGAACT	0.416
CAGGCATC	0.402
CTCCTTGA	-0.122
CGTGTTGC	0.242
GCCGTGAA	-0.128
AGGCCTGA	-0.288
AGGCCTTC	-0.154

Sequence	PBM E-score
ACAATTCC	-0.0244
GTAAGTAA	0.169
AAGGTAGT	-0.0675
ACTAGGGG	-0.223
ATGCCTAG	0.199
ATGTTTAC	0.374
CAATTACG	0.26
CGGAACAA	0.0225
AGTGCCGA	-0.324
AGTGCCTC	0.405
CAATACAC	0.331
GAAGTACC	0.00084
TACACGAA	0.359
ACCAGCGT	-0.0988
AGTCCCCA	-0.348
ACATGCCT	0.366
ATGTGTTA	0.316
CCACTCGA	-0.0827
AAGACAGA	0.149
ATTTTCAA	0.12
TTAGGGAA	0.0178
CCACGATC	0.0336
CTTATGTC	0.0522
AAGAACCT	0.191
GAAGGAAC	0.468

Sequence	PBM E-score
CCATGTGA	0.141
ACACGTTC	0.303
CACGGATG	0.0568
ACATCGGG	-0.13
GGGGGGAC	-0.254
CCTGTGTA	0.357
TCAACCAA	0.0249
ACACAGGA	0.295
GACCTAAA	-0.086
GTATGGAA	-0.156
AGCGTGTG	0.147
CATGTATA	0.376
GGGCACTA	0.0732
AAATCGCC	-0.255
GCGTTGGA	0.0942
CCGGGGTC	-0.135
GAGGCAGC	-0.0844
ACCGGCCG	-0.21
CTCGTGTA	0.353
AGGCCTCC	-0.166
AATTGCGC	0.0861
ATTGCCGA	-0.0541
GAGTTAAC	0.0651
CTAGGCGC	0.041
GGGGCACC	-0.152

Sequence	PBM E-score
GGCACGGA	0.397
GTACACGA	0.327
GATCCATA	-0.201
CCATGTAC	0.327
TGCCTTAA	0.471
ACATTACA	0.357
CCATGATC	-0.251
CGAGGCAA	0.318
CCAGGAAA	0.324
AGCGTTTC	0.127
AGCTATGC	-0.0718
CTGTTTAC	0.28
CTCAAGAC	-0.131
GGGCCCAC	-0.255
ACTGGCCC	-0.252
ACGCAAGG	0.153
CCGCAAAC	-0.0792
GAAGGTAC	0.438
CCTGCCTA	0.244
ACATGAAT	0.294
CGGAAAAC	0.0409
CCATCCGC	-0.164
CGGCCACA	-0.234
TAACAGAA	0.227
AGGCAACT	0.484

Sequence	PBM E-score
GGCGTGAA	-0.0959
ATACATCC	0.201
CTGGCACC	-0.232
AGGCCTCA	-0.247
ACGCACCT	0.129
CTAGACAC	0.0958
TAACATCA	0.25
GCCTGTAC	0.338
GCAGTCAC	0.305
CAGACCAC	-0.109
GATGTACA	0.259
GACACGTA	0.26
TACGCAAA	0.206
TAATGTAA	0.354
ACGTATCC	-0.129
GCGTGTGA	0.177
CAACATGC	0.345
ATACGGTC	-0.061
AAGCCTCC	-0.243
ACGCTTAA	0.114
CTTTTCGA	-0.07
ATAGGCAG	0.234
AAAGGATA	-0.0444
AACATGTG	0.278
AAGCGAGT	-0.0166

Sequence	PBM E-score
CCGTGTAA	0.403
CGCTCTTC	-0.174
CCTGACCG	-0.159
GGGAGGTA	0.0239
GAGGCCCC	-0.242
ACAGGTTA	0.155
ATGCAGGC	0.342
CAAAGGCC	-0.151
ACAATACC	0.172
AGCGACTC	-0.134
ATGCACTC	-0.061
TACCTACA	0.381
ATTACGTG	0.383
AACATGAA	0.305
ACACGGGC	0.259
AACATTTA	0.244
ATCGCTTC	-0.178
TTACACAA	0.42
ACAGGAAA	0.453
AAGGTACG	0.436
AGTGTAAG	0.00213
ACGTGCCA	0.00099
ACAGATCG	-0.134
TACAGGTA	0.393
TAAGGTGA	-0.0657

Sequence	PBM E-score
GTGGTCTA	-0.279
CATCAACG	0.00915
CGAATGAC	0.186
AAGGAACC	0.462
ATTACCTA	0.332
AAGCAATC	-0.0271
ACCGTGTA	0.397
GGCAGGCC	-0.165
CAACATGG	0.337
AGGCACCC	0.491
ACGTAAAT	0.272
AGAGCCTG	0.341
TATTTCAA	0.159
GATAGGAA	0.197
ATTAAGGA	0.0441
ACAGGAAT	0.107
ACAACATC	0.195
AGCTACAT	0.145
AGGGTAAT	-0.0805
GGATTAGA	-0.13
GACCTGCA	-0.0447
ATAGGTGC	0.24
CCTTTGAC	0.125
ATGAGGCA	0.364
AAAGGCGC	0.371

Sequence	PBM E-score
CTACACAA	0.29
AACCGACA	0.0529
CCCTTTAC	0.15
CGGAATAG	-0.201
AGAGCACT	-0.0229
CGTTGATA	0.114
TCTGTACA	0.235
CCCCGGGG	-0.37
TACGCGAA	0.221
ATAGGCAA	0.486
GACACTAA	-0.106
GTGCCTAA	0.49
ATTCTCTC	-0.103
CTAGGTAC	0.26
AAAGGCAG	0.282
CCTGAACA	0.23
AGGAACCG	0.442
CGCTCAGA	0.0235
TGAGGGCA	-0.0148
AAGCAAGC	-0.162
CTAGGCAC	0.485
AGGAACCT	0.458
GCAAGGCC	-0.0626
GAATTACC	0.0992
CTCTGTAC	0.0774

Sequence	PBM E-score
ATCTACAT	0.349
CGGGTACC	0.0123
ACACGTTA	0.345
GGCGTTAA	0.149
CAGGTAAG	0.271
CTGCTGAC	0.0167
AAGAACTG	-0.196
GACTGGTA	-0.00685
CCGTTGTA	0.125
AACAGGAT	0.0971
ATCGCCAG	-0.289
CACGTGTC	0.183
CGGTACAC	0.00913
AAATGCCT	0.377
GAAATACA	0.328
GCATGACA	0.116
ATGTAAAG	0.411
CGAGCCAG	-0.0469
CTGCTTGC	0.0147
ACCATTAC	0.168
CAGGTACC	0.434
CCTTCAGA	-0.0591
CTACATGC	0.355
CTTTTCCC	-0.0316
CATTACAA	0.301

Sequence	PBM E-score
AGGGCACA	0.3
AATTGGTA	0.113
AAAGGCCT	-0.0542
GCCGTGGA	-0.169
CAGCTCTA	-0.168
CGAAGGCG	0.193
TAAAAGGA	0.189
AACAGGTA	0.269
GTGCATAA	0.084
GGACCGCC	-0.212
ACAAGGAA	0.263
CTTAGAAG	-0.209
ATCGAAAG	-0.0284
AACACACA	0.34
GGGTAAAC	-0.0508
GTACCTAC	0.405
AAAAGGCA	0.478
AAGTTAAA	0.219
AAGGATCA	0.0089
